Publication PMC10668032, “Altered binding affinity of SIX1-Q177R correlates with enhanced WNT5A and WNT pathway effector expression in Wilms tumor”
Over roughly 33,000 sequences, “e-score” has its median near -0.05; the highest 2% begin near 0.38. What follows is part of a selection rich in the highest values, with near analogues and random picks from the rest.

Biological target: T1, SIX1-Q177R homeodomain (human, UniProt Q15475 108-198, Q177R)
T1 sequence: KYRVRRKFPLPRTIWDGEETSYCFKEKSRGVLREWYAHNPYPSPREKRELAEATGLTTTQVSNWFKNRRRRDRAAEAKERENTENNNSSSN
Assay: universal protein binding microarray; Universal all-10-mer PBM (8x60K, AMADID 030236), 300 nM GST-tagged protein, Alexa Fluor 488 anti-GST; buffer, salt, pH and temperature not stated (as in Berger); high values mean tight binding
Details: protein: ivt; tags: N-terminal GST; dsDNA, one strand shown
Procedure, shortened: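 GST-tagged homeodomains were made by in vitro transcription/translation and quantified by anti-GST western blot against a recombinant GST standard curve. They were applied in duplicate at 300 nM final concentration to universal 'all 10-mer' protein binding microarrays (8×60K format). Binding was quantified as 8-mer E-scores with the Universal PBM Analysis Suite.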

| Sequence | binding signal |
| --- | --- |
| CCCCCCGG | 0.254 ± 0.0183 E-score |
| CGTAGCAC | 0.17194 ± 0.000163 E-score |
| GGGTTTAA | 0.232 ± 0.0257 E-score |
| ACGCCCCC | 0.19 ± 0.00645 E-score |
| AACACACC | 0.395 ± 0.0142 E-score |
| ACGTGTCA | 0.4123 ± 0.00349 E-score |
| ACCCCAGT | 0.27 ± 0.0137 E-score |
| GACACACA | 0.334 ± 0.044 E-score |
| CCGGTATC | 0.284 ± 0.0126 E-score |
| AAGGGGTG | 0.227 ± 0.00304 E-score |
| ACACTCAC | 0.39 ± 0.00873 E-score |
| AATGGGTG | 0.281 ± 0.0496 E-score |
| AATCACAC | 0.348 ± 0.00368 E-score |
| AAACCCCG | 0.231 ± 0.0422 E-score |
| CGCACCCG | 0.245 ± 0.0361 E-score |
| ACGCCGTG | 0.185 ± 0.00332 E-score |
| GTGTGTCA | 0.369 ± 0.0056 E-score |
| CACTAAAG | 0.185 ± 0.042 E-score |
| CACCATAC | 0.3492 ± 0.0017 E-score |
| TCACTACA | 0.225 ± 0.0148 E-score |
| ACCGGGGG | 0.238 ± 0.00986 E-score |
| CCGGGTCA | 0.285 ± 0.0196 E-score |
| CGGTGTTA | 0.4847 ± 0.00334 E-score |
| AGCACCCC | 0.295 ± 0.0259 E-score |

| Sequence | binding signal |
| --- | --- |
| ATACCCAC | 0.196 ± 0.0233 E-score |
| GGGATCGA | 0.257 ± 0.0548 E-score |
| ACCCGGGA | 0.192 ± 0.0367 E-score |
| TAGTAGCA | 0.159 ± 0.00204 E-score |
| ATCAGACA | 0.204 ± 0.00355 E-score |
| CCGTGTTA | 0.4236 ± 0.00253 E-score |
| CACCCGCG | 0.301 ± 0.00786 E-score |
| CAACCCCC | 0.242 ± 0.0559 E-score |
| CACCATCA | 0.231 ± 0.0313 E-score |
| CGCACCCA | 0.193 ± 0.0349 E-score |
| GATATCCC | 0.193 ± 0.0406 E-score |
| AGACTCGG | 0.16 ± 0.0294 E-score |
| CTGCGACA | 0.195 ± 0.00854 E-score |
| ATAACTCC | 0.181 ± 0.0433 E-score |
| CCGGATAC | 0.262 ± 0.00585 E-score |
| CGGGTTCA | 0.175 ± 0.04 E-score |
| CACCACGG | 0.226 ± 0.00882 E-score |
| CTCGGGTA | 0.168 ± 0.0141 E-score |
| CCGGTGTA | 0.4859 ± 0.00134 E-score |
| CTTAACAC | 0.435 ± 0.00897 E-score |
| CACGACCG | 0.225 ± 0.0274 E-score |
| ACACGTAT | 0.388 ± 0.00574 E-score |
| ACAGCACC | 0.1838 ± 0.000898 E-score |
| CTCGTGTC | 0.409 ± 0.0114 E-score |

| Sequence | binding signal |
| --- | --- |
| ACTGGTAT | 0.2685 ± 0.000262 E-score |
| AGTGTAAC | 0.419 ± 0.0327 E-score |
| GGTTACAC | 0.4536 ± 0.000905 E-score |
| TACTAACA | 0.185 ± 0.0552 E-score |
| ACCTGGTG | 0.322 ± 0.00697 E-score |
| ACTCGGAC | 0.179 ± 0.0406 E-score |
| AACCCCGT | 0.174 ± 0.0274 E-score |
| ATTAACCC | 0.187 ± 0.00393 E-score |
| ATACACGA | 0.38 ± 0.00658 E-score |
| ACGGAGTC | 0.181 ± 0.0091 E-score |
| AACACTCG | 0.337 ± 0.0357 E-score |
| CCCACCCC | 0.304 ± 0.0356 E-score |
| ATTGAGTG | 0.18 ± 0.0318 E-score |
| GACGCCAC | 0.201 ± 0.00624 E-score |
| AAAGTGTG | 0.184 ± 0.0165 E-score |
| ACACGAGA | 0.352 ± 0.0163 E-score |
| CACTTTAC | 0.221 ± 0.0328 E-score |
| GCACCGGA | 0.162 ± 0.0479 E-score |
| CCTATCAC | 0.173 ± 0.0477 E-score |
| AAAACACA | 0.188 ± 0.0109 E-score |
| CTAGTATC | 0.161 ± 0.0474 E-score |
| AGAACACT | 0.344 ± 0.0153 E-score |
| CTTGCACC | 0.166 ± 0.00933 E-score |
| TCCATGGA | 0.1596 ± 0.000424 E-score |

| Sequence | binding signal |
| --- | --- |
| AGTGTGGA | 0.162 ± 0.0186 E-score |
| CACGCATC | 0.168 ± 0.00731 E-score |
| AGCGACAC | 0.465 ± 0.00955 E-score |
| CACTGGCA | 0.28 ± 0.0195 E-score |
| ACTTACGC | 0.164 ± 0.00788 E-score |
| CACCGCAG | 0.241 ± 0.0286 E-score |
| CCAGACAC | 0.37 ± 0.0149 E-score |
| CGACCCCA | 0.233 ± 0.0324 E-score |
| AGAGTGTA | 0.424 ± 0.0108 E-score |
| GTGTCGGA | 0.454 ± 0.0132 E-score |
| GACCCCCA | 0.233 ± 0.0487 E-score |
| TAAACACA | 0.214 ± 0.0172 E-score |
| AACACCCG | 0.466 E-score |
| ACCCCAGA | 0.201 ± 0.039 E-score |
| GGATAAAC | 0.169 ± 0.0541 E-score |
| TGGTGTAA | 0.486 ± 0.00978 E-score |
| CCCCTACG | 0.181 ± 0.00578 E-score |
| ACACCAAA | 0.4659 ± 0.00317 E-score |
| AAGTGTAG | 0.37 ± 0.0123 E-score |
| AGACACTG | 0.341 ± 0.0138 E-score |
| CGGTGCAA | 0.259 ± 0.00579 E-score |
| ACACTCGA | 0.358 ± 0.0137 E-score |
